Where “and” joins values, the source holds several entries; their conditions need not be identical. Equal entries are not always repeated. In all, about 310,000 compounds went through this assay and about 18,000 (5.8%) were called active. Another 22% or so got no clear call; they are omitted. The list comes from a sample in which actives are over-represented; it also holds similar structures and randomly drawn compounds. A call without a number means that no potency is given here. Values without a mark were called inactive. Calls come from the whole dose curve; as a rule, active = well fitted inhibition curve with a large enough effect; inconclusive = small, poorly fitted or top-dose-only effect, or another doubt; inactive = no such curve, though single readings can be large or run the other way.
Potency is the fitted concentration of half-maximal effect.

This experiment in a line: Primary qHTS for delayed death inhibitors of the malarial parasite plastid, 48 hour incubation. The settings on record: P. falciparum luciferase growth in erythrocytes; series mostly up to 28.7 µM. In short, it runs like this: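 Here the parasites carry a stable luciferase gene and grow inside erythrocytes in Albumax-based RPMI medium with compound for one erythrocytic cycle. Activity is scored as loss of luminescent signal.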
`O=C(Nc1ccc(N2CCCCC2)cc1)c1cc(S(=O)(=O)N2CCOCC2)ccc1F`: the Potency result was “inactive”.
Take `CCCNC(=O)c1onc(CSc2ccc(F)cc2)c1C(=O)NC(C)C`: the Potency was 9.28 µM (active).
Still for that read-out and setting: next, `Nc1cc(N)nc(SCc2ccc(Cl)cc2)n1`: “inactive”.
Still for that read-out and setting: next, `N=C(N)SCc1cccc2ccccc12`: 9.28 µM (active); `COc1ccc(CNC(=O)CNC(=O)c2sc3ccccc3c2Cl)cc1OC`: “inactive”.
Take `CCc1sc(C(=O)N2CCN(CC(=O)Nc3cccc(F)c3)CC2)cc1C`: the Potency entry was “inactive”.
For the compound `COc1ccc(CCNC2=C(Cl)C(=O)N(Cc3ccccc3)C2=O)cc1OC`, the Potency was 11.7 µM (active).
Regarding `CCOc1ccc(CN(Cc2ccco2)C(c2cccs2)c2nnnn2C(C)(C)C)cc1` (stereo not given), the Potency is 3.29 µM (active).
`CCc1ccc2[nH]c(=O)c(Cc3ccccc3)c(O)c2c1`: the Potency entry was “inactive”.
For `CCOC(=O)c1c(C)[nH]c(C(=O)OCC(=O)c2ccc(OC)cc2OC)c1C`, the Potency result was “inactive”.
With `CSc1ncccc1C(=O)NCc1ccccc1Cl`, the Potency entry was “inactive”.
For the compound `O=C1[C@H]2[C@@H](c3ccc(F)cc3)N3C(=O)N(c4ccc(C(F)(F)F)cc4)C(=O)[C@@]3(Cc3ccccc3)[C@H]2C(=O)N1C1CCCCC1`, the Potency was 4.65 µM (active).
With `COc1ccc(OCC(=O)OCC(=O)Nc2ccc(S(=O)(=O)N3CCCCC3)cc2)cc1`, the Potency result was “inactive”.
In the case of `Cc1cccc(-n2c(C)cc(/C=N\NC(=O)c3cccs3)c2C)c1`, the Potency was 5.22 µM (active).
As for `COc1ccc(C(=O)O)cc1S(=O)(=O)NCc1cccnc1`, the Potency result was “inactive”.
The same measure, in the same setting: the result for `C=CCn1c(N)cc(=O)nc1SCC(=O)Nc1cccc2ccccc12` reads “inactive”.
Consider `COc1ccc2cc(S(=O)(=O)Nc3ccccn3)ccc2c1`, for which the Potency result is “inactive”.
Consider `C=CC(COCc1ccccc1)N(Cc1ccccc1)S(=O)(=O)c1ccccc1Br` (stereo not given), for which the Potency is 9.28 µM (active).
Same read-out and setting: the result for `COc1ccc(NC(=O)CCNC(=O)Cn2ccc3ccccc3c2=O)c(OC)c1` reads “inactive”.
On the same count and under the same terms, next, `Cc1cccc(N2C(=O)c3ccc(C(=O)Nc4cccc(C(=O)O)c4)cc3C2=O)c1`: “inactive”; `Cc1cccc(-n2c(C)cc(/C=N/NC(N)=S)c2C)c1`: “inactive”.
Regarding `COc1ccc(C2CC(c3ccc([N+](=O)[O-])cc3)=NN2C(C)=O)cc1` (stereo not given), the Potency entry was “inactive”.
The same measure, in the same setting: next, `Cc1ccc(NC(=O)Cc2nc(COC(=O)C(C)NS(=O)(=O)c3ccc(C)cc3)cs2)cc1` (stereo not given): “inactive”; `COc1ccc(Cn2c(-c3ccc(Cl)cc3)c[n+]3ccccc23)cc1`: 0.522 µM (active); `CCNS(=O)(=O)c1ccc(CCC(=O)N2CCN(c3cc(Cl)ccc3C)CC2)cc1`: “inactive”.
As for `COc1ccc(NC(=O)NNC(=O)COc2cc(C)c(Cl)c(C)c2)c(OC)c1`, the Potency result was “inactive”.
Turning to `O=C(CN1CCN(Cc2ccccc2)CC1)Nc1ccc(F)c(F)c1`, the Potency entry is “inactive”.
As to `CCc1ccc(OCC(=O)N(Cc2ccccc2)C2CCS(=O)(=O)C2)cc1` (stereo not given), the Potency result was “inactive”.
With `CC(Cc1ccccc1)C(=O)N(C)Cc1ccccc1` (stereo not given), the Potency result was “inactive”.
Still for that read-out and setting: next, `Cc1cccc(C)c1NC(=O)C1(N(C(=O)c2ccccn2)c2ccc(O)cc2)CCCCC1`: “inactive”; `COc1ccc(Nc2nnc(C)c3ccccc23)cc1`: “inactive”.
As to `O=C(c1ccccc1)c1ccc(OCC(O)CN2CCCC2)cc1` (stereo not given), the Potency entry is “inactive”.
The same measure, in the same setting: next, `COC(=O)c1ccc(NS(=O)(=O)c2cc3c4c(c2)C(C)C(=O)N4CCC3)cc1` (stereo not given): “inactive”; `COCCOC(=O)C1=C(C)NC(=O)NC1c1ccc(Cl)cc1` (stereo not given): “inactive”; `Cc1cc2nc3c(=O)n(Cc4ccccc4)c(=O)[nH]c3nc2cc1N`: “inactive”.
In the case of `Cc1ccc(S(=O)(=O)N(C)CC(=O)OCC(=O)Nc2ccccc2)cc1`, the Potency result is “inactive”.
Turning to `Cc1ccc(CC2CC(=O)N(c3cc(C)ccc3C)C2=O)cc1` (stereo not given), the Potency result is “inactive”.
As to `CC(C)Cc1cc(C(=O)NCCc2ccccc2)no1`, the Potency result was “inactive”.
With `O=C(CN1CCc2cc3c(cc2C1)OCCCO3)Nc1ccccc1`, the Potency entry was “inactive”.
In the case of `CCOc1ccc(/C=C/C(=O)N(CC)CC(=O)NCc2cccs2)cc1OC`, the Potency entry is “inactive”.
`Cc1nn(-c2ccccc2)c2sc(C(=O)N(Cc3ccco3)C(C)C(=O)NC(C)(C)C)cc12` (stereo not given): the Potency was 11.7 µM (active).
Regarding `O=[N+]([O-])c1ccc(N/N=C2/CCCCC2c2ccccn2)c([N+](=O)[O-])c1` (stereo not given), the Potency result was “inactive”.
Same read-out and setting: the result for `COCCNc1ccc(-c2n[nH]c(=O)c3ccccc23)cc1[N+](=O)[O-]` reads 4.65 µM (active).
Regarding `O=C(Nc1ccccc1C(=O)NCCCn1ccnc1)c1ccc(Cl)cc1Cl`, the Potency was 9.28 µM (active).
The same measure, in the same setting: next, `CCn1cc(C(=O)NCCC(=O)NCCO)c(=O)c2cc3c(cc21)OCO3`: “inactive”.
As to `O=C(c1ccccc1F)N1CCN(S(=O)(=O)c2ccc(Br)cc2)CC1`, the Potency entry was “inactive”.
The same measure, in the same setting: the result for `CN(C)S(=O)(=O)c1cccc(NC(=O)Cc2ccsc2)c1` reads “inactive”.
On to `Cc1ccc(S(=O)(=O)N(Cc2ccc(Cl)cc2)c2ccccc2C(=O)NCc2cccnc2)cc1`, for which the Potency was 13.1 µM (active).
As for `CCOC(=O)N1CCN(CC(=O)c2c(C)[nH]c3ccccc23)CC1`, the Potency result was “inactive”.
With `O=C1c2ccccc2C(=O)C1c1ccccc1F`, the Potency result is “inactive”.
Same read-out and setting: the result for `Oc1ccc(N=Cc2c(O)ccc3ccccc23)cc1` reads 9.28 µM (active); that for `Cc1cc(-c2ccc(C)c(S(=O)(=O)Nc3ccc(S(N)(=O)=O)cc3)c2)on1`, “inactive”.
For the compound `CN1/C(=c2/s/c(=C3/C(=O)N(c4ccccc4)NC3=Nc3ccccc3)n(C)c2=O)C(C)(C)c2ccccc21`, the Potency is 13.1 µM (active).
Still for that read-out and setting: the result for `Cc1nc2ccccc2c(=O)n1Cc1ccc([N+](=O)[O-])cc1` reads “inactive”; that for `Cc1cccc(NC(=O)c2cccnc2Cl)n1`, “inactive”.
With `CCOC(=O)N1CCN(S(=O)(=O)N2CCCC(C(=O)NCCCN3CCC(C)CC3)C2)CC1` (stereo not given), the Potency result is “inactive”.
For the compound `Clc1ccc(CSc2nnc3c(n2)[nH]c2ccccc23)cc1`, the Potency is 5.22 µM (active).
For `COCCNC(=O)c1ccc(S(=O)(=O)c2ccc(Cl)cc2)c(NC(C)=O)c1`, the activity change, negative = inhibition was 0.449% [at 0.00184 µM].
In the case of `COc1ccc(N2CCN(S(=O)(=O)c3ccc4c(c3)N(C(C)=O)CCO4)CC2)cc1`, the Potency result was “inactive”.
On the same count and under the same terms, next, `Cc1ccc(C(=O)NC(=S)Nc2ccc(N3CCOCC3)cc2)cc1`: “inactive”; `COc1ccc(C(=O)NCC(=O)N/N=C/c2ccc([N+](=O)[O-])o2)cc1OC`: 6.57 µM (active).
`COC(=O)c1ccc(CSc2ccc(S(=O)(=O)N3CCCCC3)cn2)cc1`: the Potency entry was “inactive”.
On to `CCOC(=O)C1CCCN(CCSc2ccc(C)cc2)C1` (stereo not given), for which the Potency result was “inactive”.
Still for that read-out and setting: the result for `CCOc1ccc(CN2CCNC(=O)C2CC(=O)NCCCC2CCCC2)cc1` (stereo not given) reads “inactive”; that for `CC1(C)CC(=O)C2=C(C1)Nc1cc(C(=O)c3ccccc3)ccc1NC2c1ccccn1` (stereo not given), “inactive”.
Still for that read-out and setting: next, `CN(CC(=O)NCCN1CCOCC1)S(=O)(=O)c1ccc(F)cc1`: “inactive”.
On the same count and under the same terms, the result for `COc1ccc(C2=NO[C@@H]3C(=O)N(Cc4ccccc4)C(=O)[C@H]23)cc1OC` reads “inactive”.
`Nc1nc(SCC(=O)Nc2ccc(Cl)c([N+](=O)[O-])c2)n[nH]1`: the Potency result is “inactive”.
On the same count and under the same terms, next, `CCC(=O)Nc1cc(C(F)(F)F)ccc1N1CCCC1`: “inactive”; `S=C(NCCc1ccccc1)N1CCCCC1`: “inactive”; `O=[N+]([O-])c1cc([N+](=O)[O-])c2cccnc2c1O`: “inactive”.
Same read-out and setting: next, `COc1ccc(S(=O)(=O)n2nc(C)c(S(=O)(=O)N3CCOCC3)c2C)cc1`: “inactive”; `O=C(Nc1ccc(NC(=O)c2ccco2)c(Cl)c1)c1cccc([N+](=O)[O-])c1`: 10.4 µM (active); `CC(c1ccccc1)(c1ccccc1)c1ccncc1`: 16.5 µM (active).
On the same count and under the same terms, next, `O=C(Nc1ccncc1)c1cc(-c2ccccn2)nc2ccc(Br)cc12`: “inactive”; `Cc1ccc(S(=O)(=O)N2CCCCC2)cc1C(=O)N(C)CC(=O)Nc1cccc(F)c1`: “inactive”; `O=C(Nc1ccon1)c1sc2ccccc2c1Cl`: “inactive”.
As for `COC(=O)c1cc(NC(=O)c2nn(C)c(=O)c3ccccc23)cc(C(=O)OC)c1`, the Potency entry was “inactive”.
Still for that read-out and setting: the result for `CCOC(=O)C1CCN(C(=O)CN2C(=O)c3cccnc3Oc3ccc(C)cc32)CC1` reads “inactive”; that for `O=C(COC(=O)c1cc(=O)[nH]c2ccccc12)NCc1cccc(Cl)c1`, “inactive”.
On to `O=C(O)c1cc(S(=O)(=O)N(Cc2ccccc2)c2ccccc2)ccc1Cl`, for which the Potency result was “inactive”.
With `COc1ccc(CCNC(=O)CN(c2ccccc2)S(C)(=O)=O)cc1OC`, the Potency result was “inactive”.
For the compound `Cc1c(C(=O)N2CCN(c3ccc(F)cc3)CC2)oc2c1C(=O)CCC2`, the Potency result is “inactive”.
Still for that read-out and setting: the result for `O=C1Nc2ccc(Br)cc2/C1=N/N=C/C1=C(N2CCOCC2)C(=C\c2ccccc2)/CC1` reads “inactive”; that for `N/C(=N\OC(=O)Cc1ccccc1[N+](=O)[O-])c1ccc(Br)cc1`, “inactive”.
Still for that read-out and setting: the result for `CCc1noc(C)c1C(=O)Nc1nc(-c2ccccc2)cs1` reads “inactive”.
Take `CC(C)N(C(=O)COC(=O)c1ccccc1C(=O)N1CCN(c2ccc(F)cc2)CC1)C(C)C`: the Potency result was “inactive”.
Same read-out and setting: the result for `O=S(=O)(c1ccc(SCc2ccccc2)nc1)N1CCCCCC1` reads “inactive”; that for `Nc1nonc1-n1nnc(C(=O)N/N=C/c2ccc(Cl)cc2)c1-c1ccc2c(c1)OCO2`, 0.329 µM (active); that for `C=CCn1c(SCC(=O)NC(=O)Cc2ccccc2)nc2ccccc2c1=O`, “inactive”.
Still for that read-out and setting: the result for `COC(=O)c1ccc(C(=O)OC)c(NC(=S)N2CCN(c3cc(Cl)ccc3C)CC2)c1` reads “inactive”.
Take `O=C(COC(=O)CNC(=O)C1CCCCC1)NCc1ccccc1`: the Potency result was “inactive”.
The same measure, in the same setting: next, `CCCc1nn2c(=O)cc(CSCC(=O)Nc3cccc(C)c3)nc2s1`: “inactive”; `COc1ccc(NC(=O)NN2CCN(C)CC2)c(OC)c1`: “inactive”; `CCOC(=O)c1[nH]c2c(c1-c1ccccc1)C(=O)CC(c1ccc(Cl)cc1)C2` (stereo not given): “inactive”.
Same read-out and setting: the result for `O=S(=O)(c1ccccc1)c1nc(Cc2ccccc2)oc1N1CCOCC1` reads “inactive”.
Still for that read-out and setting: the result for `CCN(CC(=O)NCc1cccs1)C(=O)c1ccc(OC)c(S(=O)(=O)N2CCOCC2)c1` reads “inactive”; that for `CC(C)Cc1cc(C(=O)Nc2cc(Br)ccc2O)no1`, 1.85 µM (active).
For the compound `CCCCN(CCCC)CCC(O)c1cc2c(Cl)cc(Cl)cc2c2cc(C(F)(F)F)ccc12` (stereo not given), the Potency was 3.2 nM (active) and 4.1 nM (active).
The same measure, in the same setting: the result for `Cc1ccc(CNC(=O)[C@@H](NC(=O)Cc2ccccc2)C(C)C)cc1` reads “inactive”.
Take `CCS(=O)(=O)Nc1ccc(C2=NN(C(C)=O)C(c3cccs3)C2)cc1` (stereo not given): the Potency result is “inactive”.
Same read-out and setting: the result for `COCCNC(=S)Nc1cc(S(=O)(=O)N2CCOCC2)ccc1N1CCCCC1` reads “inactive”; that for `Cc1cc(C)c(C#N)c(SCc2ccc3c(c2)OCO3)n1`, “inactive”; that for `NC(=O)c1ccsc1NC(=O)COC(=O)Cc1n[nH]c(=O)c2ccccc12`, “inactive”.
As to `NS(=O)(=O)c1ccc(CCNC(=O)CN2C(=O)c3ccccc3S2(=O)=O)cc1`, the Potency result is “inactive”.

For the origin of these results see PubChem BioAssay AID504832 (National Center for Advancing Translational Sciences (NCATS), 2011).
